For 39 compounds, growth results are on record in PubChem BioAssay (NCI).

SMILES strings stand for the structures. Several values for one entry are separate records, joined by “and”; a condition that tells them apart may be missing. Equal entries are not always repeated. The panel holds about 83,000 compounds, 20% with a hit somewhere; the sample as a whole holds those more often.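 Activity criterion: percent growth below 10, measured after cells in 96-well plates were exposed to a single compound concentration for 48 hours.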 Activity calls are given as the source filed them.

The experiment concerns MCF7 breast. Description: NCI-60 one-dose screen, 48 h (100 = growth as untreated, 0 = no growth, -100 = all killed). Particulars: 10 µM unless noted.
Take `N#Cc1n[nH]n(-c2ccccc2)c1=O`: the growth is 95% [100 µM] (inactive) and 80.4% [100 µM] (inactive).

On to `CC1=C2NCN(C)N=C2C(C#N)(C#N)C1(C#N)C#N`, for which the growth was -60.6% [100 µM] (active) and -73.1% [100 µM] (active).

As for `COc1ccc2cc(CN3CCC(C4CCNCC4)CC3)ccc2c1`, the growth is -76.9% [100 µM] (active) and -23.4% [100 µM] (active).

With `C[N+](C)(CCNC(=O)c1cccc2cc3ccccc3nc12)Cc1ccc([N+](=O)[O-])s1`, the growth is 37.1% [25 µM] (inactive) and 55.9% [25 µM] (inactive).

In the case of `Cc1ccc(F)cc1NC(=O)O/N=C(\Cl)C(C)C`, the growth is 72.4% [100 µM] (inactive) and 46.2% [100 µM] (inactive).

For `C=C1C(=O)O[C@@H]2C[C@@]3(C)CC(=O)C=C(C)[C@@H]3C[C@H]12`, the growth is -74.2% [100 µM] (active) and -78.3% [100 µM] (active).

For `CCOC(=O)c1cc(C)nc2c1c(=O)n(-c1ccccc1)c(=O)n2CCCCN1CCN(c2ncccn2)CC1`, the growth was 100% [100 µM] (inactive) and 90.8% [100 µM] (inactive).

With `CC1CC(C(=O)OC2OC(COC3OC(CO)C(OC4OC(C)C(O)C(O)C4O)C(O)C3O)C(O)C(O)C2O)C2CCC3(C)C(=CCC4(C)C3CCC3C(C)(CO)C(O)C(O)CC34C)C2C1C` (centres undefined), the growth was -87.6% [100 µM] (active) and -100% [100 µM] (active).

On to `Cc1ccc(NC(=O)/C(Cc2cc(=O)oc3cc(O)ccc23)=N\NC(C)(C)C)cc1C`, for which the growth was 117% [100 µM] (inactive) and 97.1% [100 µM] (inactive).

Regarding `COc1ccc(N=C(C)C(C)=Nc2ccc(OC)cc2)cc1`, the growth is 38.9% [100 µM] (inactive) and 11.1% [100 µM] (inactive).

Regarding `C=CCn1c2c(c3ccccc3c1=O)C(=O)c1ccccc1-2`, the growth is 68.3% [100 µM] (inactive) and 23.2% [100 µM] (inactive).

On to `CC1CC(=O)N(N(C)C)C(C#N)(C#N)C1(C#N)C#N` (centres undefined), for which the growth was -67.7% [100 µM] (active) and -85.9% [100 µM] (active).

As for `CC(=O)C1=C(C)N2C(=NC3=C(CCc4ccccc43)C2c2cccc(Br)c2)S1` (centres undefined), the growth was 35.9% [100 µM] (inactive) and 33.8% [100 µM] (inactive).

As for `CCCCCCCCCCCCC/C=C/[C@H]1[C@@H](C(=O)OC)N1S(=O)c1ccc(C)cc1` (some centres undefined), the growth was 53.6% [100 µM] (inactive) and 36.2% [100 µM] (inactive).

Take `COC(=O)C(=O)C(C(=O)C(=O)Nc1nc2ccc(C)cc2s1)c1nc2ccc([N+](=O)[O-])cc2[nH]c1=O` (centres undefined): the growth was 60.3% [100 µM] (inactive) and 57.7% [100 µM] (inactive).

In the case of `CC(=N/N=C/c1ccccn1)/C(C)=N/N=C(C)/C(C)=N/N=C(C)/C(C)=N/N=C(C)/C(C)=N\N=C\c1ccccn1`, the growth is 84.9% [100 µM] (inactive) and 89.9% [100 µM] (inactive).

`Cc1cc(N(CCC#N)CCC#N)ccc1/C=N/NC(=O)c1cc(Cl)ccc1O`: the growth is 43.8% [100 µM] (inactive) and 13.1% [100 µM] (inactive).

For `CC1C2(C)OC(=N)C(C#N)(C(c3cccc([N+](=O)[O-])c3)O2)C1(C#N)C#N` (centres undefined), the growth was 98.4% [100 µM] (inactive).

Turning to `Cc1ccc(C)c(NC(=O)/C(=N\N)C(c2cnc3ccc([N+](=O)[O-])cc3n2)[N+](=O)[O-])c1` (centres undefined), the growth was 50.4% [100 µM] (inactive) and 9.64% [100 µM] (active).

Take `C[C@]12CC[C@@H]3c4ccc(OS(N)(=O)=O)cc4CC[C@H]3[C@@H]1CCC2=O`: the growth is 15.4% [100 µM] (inactive) and 44.8% [100 µM] (inactive).

As for `O[C@H]1[C@H](O)[C@@H](Cn2nnc(-c3ccccc3)c2-c2ccccc2)OCO[C@@H]1Cn1nnc(-c2ccccc2)c1-c1ccccc1`, the growth is -62.6% [100 µM] (active).

For `COc1c(OC)c(OC)c2c(c1OC)c(=O)c1ccccc1n2C`, the growth was 65.5% [100 µM] (inactive) and -50% [100 µM] (active).

Regarding `C=C(CCC(C(=O)O)C1CCC2(C)C3=C(CCC12C)C1(C)CCC(O)C(C)(C)C1CC3)C(C)C` (centres undefined), the growth is -52.5% [100 µM] (active) and -56.2% [100 µM] (active).

On to `O=C1CC(c2ccccc2)NCCCCN2CC(CN1)C(C(O)c1ccccc1)C2=O` (centres undefined), for which the growth was 97.3% [100 µM] (inactive) and 76% [100 µM] (inactive).

Regarding `N/N=C(\C(=O)Nc1ccc([N+](=O)[O-])cc1)C(C1=Nc2cc([N+](=O)[O-])ccc2NC1)[N+](=O)[O-]` (centres undefined), the growth is 45.9% [100 µM] (inactive) and 33.8% [100 µM] (inactive).

With `C=C1C2CCC3C4(C)CCCC(C)(C(=O)O)C4CCC3(C2)C1OC(=O)/C(C)=C/C` (centres undefined), the growth was 1.75% [100 µM] (active) and 65.7% [100 µM] (inactive).

For `CC(C)/C(Cl)=N/OC(=O)Nc1cccc(C(F)(F)F)c1`, the growth was -79.5% [100 µM] (active) and -84.4% [100 µM] (active).

For the compound `C[C@@H]1CC[C@H]2C(C)(C)[C@H]3C[C@@]12CC[C@@]3(C)O`, the growth is 93.1% [100 µM] (inactive) and -100% [100 µM] (active).

For `COc1c2c(c3c(c1OC)c(=O)c1ccccc1n3C)OCO2`, the growth was 81.3% [100 µM] (inactive).

Take `COc1ccc(OC)c(N(CN2C(=O)CCC2C(=O)O)C(C)=O)c1` (centres undefined): the growth was 86% [100 µM] (inactive) and 95.9% [100 µM] (inactive).

On to `O=C(Cc1nc2ccc(C(=O)c3ccccc3)cc2[nH]c1=O)C(=O)Nc1ccccc1[N+](=O)[O-]`, for which the growth is 27.4% [100 µM] (inactive) and 4.17% [100 µM] (active).

In the case of `O=C1c2ccccc2-c2c1c1ccccc1c(=O)n2CCO`, the growth is 6.81% [100 µM] (active) and -32.3% [100 µM] (active).

`CC1OC(Oc2c(-c3cc(O)c(O)c(O)c3)oc3cc(O)cc(O)c3c2=O)C(O)C(O)C1O` (centres undefined): the growth was 77.9% [100 µM] (inactive) and -43.3% [100 µM] (active).

On to `COC(=O)C(C(=O)C(=O)Nc1c(C)cccc1C(C)(C)C)c1nc2ccc(Cl)cc2[nH]c1=O` (centres undefined), for which the growth is 69.9% [100 µM] (inactive) and 60.9% [100 µM] (inactive).

In the case of `Clc1ccc(C2C3COc4ccccc4C3=NN2c2ccccc2)cc1` (centres undefined), the growth was 12.9% [100 µM] (inactive) and -27.8% [100 µM] (active).

`COC(=O)C(C(=O)C(=O)NC1Nc2ccc(C)cc2S1)c1nc2ccc(Cl)cc2[nH]c1=O` (centres undefined): the growth was 79.7% [100 µM] (inactive) and 65.5% [100 µM] (inactive).

Take `CCOC(=O)COc1cc(-c2ccccc2)nc2cc(F)ccc12`: the growth was 49.3% [100 µM] (inactive) and 35.8% [100 µM] (inactive).

In the case of `COc1ccc2nc(N/N=C/c3ccc(C)s3)cc(C)c2c1`, the growth was -92.2% [100 µM] (active) and -100% [100 µM] (active).

Regarding `CCOc1cc2c(cc1O)C=C[C@@H]1[C@@H]2CC[C@]2(C)[C@@H](O)CC[C@@H]12`, the growth is -21% [100 µM] (active) and -100% [100 µM] (active).
